According to the supplement of paper PMC7595190:

System: MV4-11
Experiment: CellTox Green cytotoxicity fluorescence relative to DMSO vehicle (fold of vehicle RFU); higher = more cell death (loss of membrane integrity), active = 2 or more
Method: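 Paediatric AML cell lines (MV4-11, CMK, Kasumi-1; 4x10^4 cells/well, 96-well) treated with single compounds from the Selleckchem apoptosis library at 0.01, 0.1 and 1 µM. Cytotoxicity was read with CellTox Green (RFU, Ex 485/Em 520) at 24, 48 and 72 h and normalised to the 0.1% DMSO vehicle. Normalised RFU >= 2 was taken as a successful, cell-killing treatment.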

Measured: CellTox Green cytotoxicity fluorescence

N#CC(=Cc1ccc(-c2cc(Cl)ccc2Cl)o1)C(=O)Nc1cccc2ncccc12
inactive: 0.01 µM, 24 h 1.01 | 0.01 µM, 48 h 0.987 | 0.01 µM, 72 h 0.982 | 0.1 µM, 24 h 0.998 | 0.1 µM, 48 h 0.992 | 0.1 µM, 72 h 1.01 | 1 µM, 24 h 0.969 | 1 µM, 48 h 0.985 | 1 µM, 72 h 0.984

CCOc1cc(C(C)(C)C)ccc1C1=N[C@@](C)(c2ccc(Cl)cc2)[C@@](C)(c2ccc(Cl)cc2)N1C(=O)N1CCN(CCCS(C)(=O)=O)CC1
inactive: 0.01 µM, 24 h 0.993 | 0.01 µM, 48 h 1.01 | 0.01 µM, 72 h 1.01 | 0.1 µM, 24 h 1.03 | 0.1 µM, 48 h 1.07 | 0.1 µM, 72 h 1.13 | 1 µM, 24 h 1.07 | 1 µM, 48 h 1.63
active: 1 µM, 72 h 2.02

COc1cc(C(=O)O)ccc1NC(=O)[C@@H]1N[C@@H](CC(C)(C)C)[C@](C#N)(c2ccc(Cl)cc2F)[C@H]1c1cccc(Cl)c1F [Idasanutlin]
inactive: 0.01 µM, 24 h 0.983 | 0.01 µM, 48 h 0.967 | 0.01 µM, 72 h 0.97 | 0.1 µM, 24 h 0.971 | 0.1 µM, 48 h 0.958 | 0.1 µM, 72 h 0.972 | 1 µM, 24 h 0.967 | 1 µM, 48 h 1.03 | 1 µM, 72 h 1.1

CN[C@@H](C)C(=O)N[C@H](C(=O)N1CCC[C@H]1C(=O)Nc1snnc1-c1ccccc1)C1CCCCC1
inactive: 0.01 µM, 24 h 1.01 | 0.01 µM, 48 h 0.97 | 0.01 µM, 72 h 0.974 | 0.1 µM, 24 h 0.988 | 0.1 µM, 48 h 0.993 | 0.1 µM, 72 h 1 | 1 µM, 24 h 1.01 | 1 µM, 48 h 1.03 | 1 µM, 72 h 1.04
